Assay outcomes from PubChem BioAssay.
Shown are actives, neighbours in structure and some others; about 0.93% of the full set was active somewhere.
CIT2-GFP yeast: modulators of CIT2-GFP expression in yeast, primary screen, S. cerevisiae, GFP fusion, multiplex flow cytometry, MLPCN library; hit rate 0.065% among 320,000; GFP response vs DMSO, % at 10 µM; S. cerevisiae CIT2-GFP strain, 3 h; 100 means same as DMSO wells; AID 2029, 2009;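 active = GFP response relative to DMSO above a set limit, near the screen mean plus 3 SD, cut at about 150% in these data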;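 note: ratio of well median GFP fluorescence to mean of DMSO wells on the plate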
AGP1 TOR yeast: modulators of AGP1-GFP expression in yeast TOR pathway, primary screen, cell-based, multiplex flow cytometry, S. cerevisiae, MLPCN library | GFP response vs DMSO, % at 10 µM | 3 h; GFP as percent of DMSO wells | AID 2066, 2009 | hit rate 0.02% among 320,000;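 active = GFP response relative to DMSO above a set limit, near screen average plus 3 SD, cut at about 150% in these data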;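 note: median GFP channel fluorescence of the gated AGP1 strain per well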
MEP2-GFP yeast: modulators of MEP2-GFP levels in yeast, primary screen, S. cerevisiae, multiplex flow cytometry, MLPCN library. S. cerevisiae MEP2-GFP strain, 3 h; 100% = DMSO control level. GFP response vs DMSO, % at 10 µM. hit rate 0.51% among 330,000;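 active = GFP response versus DMSO above a set limit, roughly screen mean plus 3 SD, cut at about 180% in these data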;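 note: median GFP fluorescence of the barcode-gated MEP2-GFP cells per well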
RPL19A TOR yeast: RPL19A-GFP expression modulators in yeast, primary screen, cell-based, S. cerevisiae, multiplex flow cytometry, MLPCN. S. cerevisiae RPL19A-GFP strain, 3 h; hits give low values. percent response vs DMSO, % at 10 µM. hit rate 0.3% among 330,000. AID 2025, 2009;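 active = percent response vs DMSO below 50%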;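 note: median channel GFP fluorescence of the barcoded RPL19A-GFP strain; ratio of sample median GFP to plate DMSO average so 100% = DMSO; lower means less RPL19A-GFP as with rapamycin TOR inhibition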
LAP4-GFP MLPCN: modulators of LAP4-GFP expression in yeast, primary screen, S. cerevisiae, multiplex flow cytometry, MLPCN library; 3 h; median GFP as percent of DMSO wells; GFP response vs DMSO, % at 10 µM; hit rate 0.34% among 320,000;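 active = GFP response vs DMSO above a set limit, about the screen mean plus 3 SD, cut at about 150% in these data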
LAP4 cherry2: LAP4-GFP expression modulators in yeast, confirmation, cell-based, second cherry pick, flow cytometry; shares compounds with LAP4-GFP MLPCN; S. cerevisiae LAP4-GFP strain, 3 h; GFP response vs DMSO, % at 10 µM; hit rate 20% among 590; AID 2621, 2010;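 active = GFP signal as percent of the solvent control above about 150%, meaning raised reporter expression, limit read from the data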;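 note: ratio of well median GFP fluorescence to plate DMSO mean so 100% = DMSO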
MEP2-GFP pick2: modulators of MEP2-GFP levels in yeast, confirmation, S. cerevisiae, flow cytometry GFP, second cherry picks; S. cerevisiae MEP2-GFP strain, 3 h; shares compounds with LAP4-GFP MLPCN; hit rate 10% among 590; GFP response vs DMSO, % at 10 µM; AID 2622, 2010;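 active = GFP signal above 150% of the solvent control wells, that is a rise of more than half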;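 note: median channel GFP fluorescence of all gated yeast cells per well; ratio of median GFP to plate DMSO average so 100% = DMSO level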
RPL19A GFP CP2: RPL19A-GFP modulators in TOR pathway yeast, confirmation, cell-based, S. cerevisiae, flow cytometry, second cherry pick | GFP response vs DMSO, % at 10 µM | S. cerevisiae RPL19A-GFP strain, 3 h; hits give low values; 100% means same as DMSO wells | hit rate 3% among 590 | shares compounds with LAP4-GFP MLPCN | AID 2623, 2010;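 active = under 65% GFP response relative to DMSO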;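 note: median GFP channel fluorescence per well over the all cells gate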
CIT2 GFP CP2: modulators of CIT2-GFP expression in yeast, confirmation, flow cytometry, second cherry pick, single plex | GFP response vs DMSO, % at 10 µM | hit rate 8% among 590 | S. cerevisiae CIT2-GFP strain, 3 h; DMSO control wells read 100% | shares compounds with LAP4-GFP MLPCN;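 active = GFP response vs DMSO above about 150%, limit read from the data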;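 note: median green fluorescence per well over all gated yeast cells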
AGP1-GFP pick2: AGP1-GFP expression modulators, hit retest, confirmation, cell-based, flow cytometry, S. cerevisiae, cherry pick set 2. S. cerevisiae AGP1-GFP strain, 3 h. AID 2643, 2010. percent response vs DMSO, % at 10 µM. 590 tested, under 10 active. shares compounds with LAP4-GFP MLPCN;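 active = over 150 percent of DMSO response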;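 note: median GFP channel fluorescence over all cells without mother daughter split; sample median GFP divided by mean DMSO control so 100% equals DMSO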
s288c autofluor: compound autofluorescence in yeast s288c, dose response, artefact control for yeast TOR pathway GFP screen, s288c strain | fluorescence change (kMESF span) at 33 µM | S. cerevisiae s288c, 520 nm autofluorescence, flow cytometry, 3 h; hits give high values; zero means same as solvent-only cells | 610 tested, under 10 active | shares compounds with LAP4-GFP MLPCN;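 active = fluorescence span over the dose series, or activity score, above about 33, limit read from the data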
s288c autofl DR: autofluorescence of compounds in yeast s288c, dose response, artefact control for yeast TOR pathway GFP screen, primary hits, KU SAR, s288c parental; shares compounds with LAP4-GFP MLPCN; S. cerevisiae s288c parental, compound autofluorescence, flow cytometry, 3 h; fluorescence change (span) at 33 µM; 110 tested, under 10 active; AID 488829, 2010;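 active = fluorescence change span, or the activity score built from it, above 25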
TORC1 bypass: wild-type yeast growth inhibition sparing TORC1 bypass cells, mechanism study for yeast TOR pathway GFP screen, BY4741 wild type, TORC1 bypass strain; S. cerevisiae BY4741 spot growth rating, 48-72 h; hits give low values; growth rating (0-3) at 30 µM; shares compounds with LAP4-GFP MLPCN; 120 tested, under 10 active;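 active = growth rating at most 1 for wild type yeast while the TORC1 bypass strain still grows fully, rated 3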
* hit, by the source's call.

Cc1ccc(C2=NOC(C)(c3nnc(Cc4ccccc4)o3)C2)cc1 (stereo unspecified) was read as CIT2-GFP yeast 106.7, AGP1 TOR yeast 92.0, MEP2-GFP yeast 99.2, RPL19A TOR yeast 101.8 and LAP4-GFP MLPCN 131.5.
CCOC(=O)c1nnn(-c2nonc2N)c1CN1CCCCCC1 was read as CIT2-GFP yeast 102.8, AGP1 TOR yeast 99.4, MEP2-GFP yeast 98.7, RPL19A TOR yeast 94.7 and LAP4-GFP MLPCN 96.9.
Cc1ccc(/C=C/C(=O)c2ccc([N+](=O)[O-])o2)cc1 was read as CIT2-GFP yeast 87.2, AGP1 TOR yeast 87.8, MEP2-GFP yeast 96.7, RPL19A TOR yeast 98.8, LAP4-GFP MLPCN 175.6* and s288c autofluor 1.94.
For CC1(c2ccc(OC(F)F)cc2)NC(=O)N(CC(=O)N2c3ccccc3NC(=O)C2(C)C)C1=O (stereo unspecified) the results were CIT2-GFP yeast 96.8, AGP1 TOR yeast 103.7, MEP2-GFP yeast 99.3, RPL19A TOR yeast 95.2 and LAP4-GFP MLPCN 92.0.
`CC(C)c1cc(-c2cc(C(=O)Nc3ccccc3)on2)nc(NC2CCCC2)n1` gave CIT2-GFP yeast 87.8, AGP1 TOR yeast 87.9, MEP2-GFP yeast 90.0, RPL19A TOR yeast 97.2, LAP4-GFP MLPCN 110.3, LAP4 cherry2 101.0, MEP2-GFP pick2 104.8, RPL19A GFP CP2 98.8, CIT2 GFP CP2 89.3 and AGP1-GFP pick2 99.1.
Screening O=C(c1ccccn1)c1conc1C(=O)c1ccc(Br)cc1 returned CIT2-GFP yeast 192.0*, AGP1 TOR yeast 102.5, MEP2-GFP yeast 281.4*, RPL19A TOR yeast 112.3, LAP4-GFP MLPCN 331.4* and s288c autofluor 2.42.
O=[N+]([O-])c1cc(S(=O)(=O)C(F)(F)F)ccc1Sc1nc2ccccc2s1 was read as CIT2-GFP yeast 84.5, AGP1 TOR yeast 74.3, MEP2-GFP yeast 85.4, RPL19A TOR yeast 87.2, LAP4-GFP MLPCN 159.0*, s288c autofluor 0.51, s288c autofl DR 0.16 and TORC1 bypass 3.
`Cn1c(Cl)cnc1C1CC(=O)c2cc(Cl)ccc2O1` (stereo unspecified) gave CIT2-GFP yeast 92.8, AGP1 TOR yeast 98.4, MEP2-GFP yeast 99.7, RPL19A TOR yeast 93.5, LAP4-GFP MLPCN 209.9*, LAP4 cherry2 100.0, MEP2-GFP pick2 99.8, RPL19A GFP CP2 97.9, CIT2 GFP CP2 96.1 and AGP1-GFP pick2 96.0.
`COCCNc1nc(C)cc(-c2cc(C(=O)NCc3ccccc3)on2)n1` gave CIT2-GFP yeast 117.6, AGP1 TOR yeast 119.7, MEP2-GFP yeast 355.8*, RPL19A TOR yeast 70.4, LAP4-GFP MLPCN 229.5*, LAP4 cherry2 101.0, MEP2-GFP pick2 101.5, RPL19A GFP CP2 99.0, CIT2 GFP CP2 100.7 and AGP1-GFP pick2 98.4.
COc1ccccc1CCCNC(=O)C1CCC(=O)N(CCc2cccc(F)c2)C1 (stereo unspecified) was read as CIT2-GFP yeast 106.1, AGP1 TOR yeast 100.3, MEP2-GFP yeast 95.5, RPL19A TOR yeast 102.9 and LAP4-GFP MLPCN 85.8.
Screening CNc1nc(N)cc(Nc2ccccc2F)n1 returned TORC1 bypass 3.
`Cc1[nH]n(-c2ncc(-c3ccccc3)s2)c(=O)c1C(c1ccc(Cl)cc1)C(C#N)C#N` (stereo unspecified) gave CIT2-GFP yeast 88.3, AGP1 TOR yeast 93.4, MEP2-GFP yeast 86.1, RPL19A TOR yeast 90.2, LAP4-GFP MLPCN 154.9* and s288c autofluor 0.
For Cc1ccc(C(=O)Oc2oc(-c3ccccc3)nc2C=Nc2ccc(N(C)C)cc2)cc1 the results were CIT2-GFP yeast 90.7, AGP1 TOR yeast 95.0, MEP2-GFP yeast 93.7, RPL19A TOR yeast 104.1, LAP4-GFP MLPCN 101.2 and s288c autofluor 1.02.
O=C(COc1ccccc1)N(Cc1ccccc1)c1nc(-c2ccccc2)cs1 was read as CIT2-GFP yeast 106.9, AGP1 TOR yeast 85.9, MEP2-GFP yeast 100.0, RPL19A TOR yeast 99.5 and LAP4-GFP MLPCN 77.9.
CCCCOc1ccc(C(=O)NC(=S)Nc2ccc(CN3CCOCC3)cc2)cc1 was read as CIT2-GFP yeast 97.5, AGP1 TOR yeast 106.8, MEP2-GFP yeast 111.9, RPL19A TOR yeast 98.8 and LAP4-GFP MLPCN 110.5.
